Most compounds without a hit are left out; they make up all but 12% or so of the library.
HP1b binding inh – inhibitors of HP1-beta chromodomain binding to methylated histone tails. P83916. AlphaScreen HP1-beta / biotin-H3K9me3 peptide binding. Potency, µM (titrated, usually from 114 µM), usual class: inhibitors. 0.56% of 390,000 active. AID 540317; also: nearly all actives have a fitted effect of over 70% in size
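AlphaScreen: HP1-beta (50 nM) preformed 30 min with biotin-H3(1-18)K9me3 peptide (50 nM) in PBS pH 7.4, 0.01% Tween-20. Compound added for 30 min at RT, then streptavidin donor/nickel chelate acceptor beads (10 ug/mL) for 30 min.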
BAZ2B block – inhibitors of human BAZ2B bromodomain; 4.4% of 360,000 active; Q9UIF8; Potency, µM (series often up to 114 µM), hits mostly inhibitors; AlphaScreen BAZ2B-H3K14Ac peptide displacement; also: nearly all actives have a fitted effect of over 60% in size
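In this displacement format the biotinylated H3(5-23) peptide acetylated at Lys14 serves as ligand at 50 nM, with BAZ2B at 50 nM in PBS pH 7.4 containing 0.01% Tween-20. Donor and acceptor beads are 10 ug/mL final.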
PI5P4Ka inh – PI5P4K alpha (human) kinase inhibition. 1.2% of 330,000 active. P48426. PI5P4Kalpha enzyme, ADP-Glo luminescence, 60 min; hits give low values. max response, %; active = max response of -50% or lower; inconclusive = between -30% and -50%; inactive = -30% or higher; also: value at the top dose of about 77 µM
Target sequence (P48426 whole entry, looked up): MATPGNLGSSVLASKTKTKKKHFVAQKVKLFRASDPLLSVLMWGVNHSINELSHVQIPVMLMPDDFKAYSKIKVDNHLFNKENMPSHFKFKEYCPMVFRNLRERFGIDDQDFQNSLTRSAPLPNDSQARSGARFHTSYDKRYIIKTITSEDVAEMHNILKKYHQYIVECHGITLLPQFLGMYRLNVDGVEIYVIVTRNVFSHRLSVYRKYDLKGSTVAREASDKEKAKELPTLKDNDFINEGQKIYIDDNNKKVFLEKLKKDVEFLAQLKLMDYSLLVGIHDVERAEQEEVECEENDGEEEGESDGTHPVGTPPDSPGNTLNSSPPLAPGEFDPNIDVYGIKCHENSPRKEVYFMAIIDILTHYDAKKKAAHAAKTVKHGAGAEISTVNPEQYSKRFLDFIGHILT
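PI5P4Kalpha ADP-Glo assay; 5 microM ATP final; 60 min RT reaction; HEPES pH 7.4/EGTA/CHAPS, 5% DMSO; controls lacking substrate or enzyme; luminescent end-point.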
JMJD2A Tudor inh – JMJD2A Tudor domain (human) inhibition | O75164 | AlphaScreen JMJD2A-Tudor / H3K4me3 peptide binding | Potency, µM (series often up to 114 µM), hits mostly inhibitors | 4.4% of 390,000 active | AID 504339; also: nearly all actives have a fitted effect of over 50% in size
G9a block – G9a (human) methyltransferase inhibition. AID 504332. G9a H3K9 monomethylation, AlphaScreen, 2 h. Potency, µM (titrated, usually from 102 µM), actives largely listed as inhibitors. 8.8% of 350,000 active; also: nearly all actives have a fitted effect of over 75% in size
Target sequence (Q96KQ7 913-1193 limits assumed): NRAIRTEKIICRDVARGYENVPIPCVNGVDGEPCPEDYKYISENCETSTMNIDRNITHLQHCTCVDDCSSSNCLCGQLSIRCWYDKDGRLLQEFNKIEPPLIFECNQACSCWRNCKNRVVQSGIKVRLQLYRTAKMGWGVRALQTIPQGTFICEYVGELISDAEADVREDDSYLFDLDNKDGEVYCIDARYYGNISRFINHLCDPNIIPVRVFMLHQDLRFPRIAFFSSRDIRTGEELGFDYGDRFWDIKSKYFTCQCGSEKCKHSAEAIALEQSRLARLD
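AlphaScreen read-out: biotin-H3K9 peptide (500 nM) methylation by 20 nM enzyme with 20 uM SAM, 2 h at room temperature after 15 min compound preincubation; anti-monomethyl H3K9 antibody plus donor/acceptor beads, 10 min dark.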
PLK1 PBD block – inhibitors of human PLK1 polo-box domain binding; Potency, µM, hits mostly inhibitors; 2.8% of 360,000 active; Plk1 PBD binding of FITC phosphopeptide, fluorescence polarization; also: series mostly up to about 57 µM; nearly all actives have a fitted effect of over 65% in size
A number is an active result; i = inactive; ? = inconclusive; nt = no result given; [ ] = another dose, or the depositor's remark. Unless noted, calls follow the shape of the dose curve; as a rule, active = well fitted curve in the direction sought with a large enough effect; inconclusive = small, poorly fitted or top-dose-only effect, or another doubt; inactive = no such curve, though single readings can be large; an effect the other way counts as inactive or inconclusive.

SMILES	HP1b binding inh	BAZ2B block	PI5P4Ka inh	JMJD2A Tudor inh	G9a block	PLK1 PBD block
C=CCOc1ccc(-c2nc3c(c(=O)[nH]c(=O)n3CCCC)n2C)cc1OC	i	i	i	32µM	i	21µM
COc1ccc(Cl)cc1C(=O)Nc1ccc2oc(-c3ccc(C(C)(C)C)cc3)nc2c1	i	i	nt	i	i	nt
Oc1c(C(c2ccc(F)cc2)N2CCCC2)sc2nc(-c3ccco3)nn12 (stereo unspecified)	i	i	nt	i	13µM	nt
Cc1ccc(-c2nc3cc(Cl)ccc3o2)cc1NC(=O)c1cc2ccccc2o1	i	i	nt	i	i	nt
CC1CCC2(CC1)NC(=S)N(c1ccccc1)N2 (stereo unspecified)	i	79µM	i	i	6.3µM	i
CCN1CCN(C2=NC(=O)/C(=C/c3ccc(C)o3)S2)CC1	i	?	nt	i	31.6µM	i
CCCC(c1nnnn1Cc1cccs1)N1CCN(C2CCCC2)CC1 (stereo unspecified)	?	?	i	56µM	?	27µM
CC(C)(C)c1ccc(-c2nc(N)nc(N)n2)cc1	i	i	i	i	nt	i
CC(=O)OCC1(C)CN(c2ccccc2)N(C(C)=O)C1=O (stereo unspecified)	i	i	i	i	25µM	i
COc1ccc(OC)c(NS(=O)(=O)c2ccc(NC(C)=O)cc2)c1	i	i	nt	i	i	i
CCCCC(=O)NC(c1ccco1)c1cc(Cl)c2cccnc2c1O (stereo unspecified)	i	i	i	i[11.4 µM]	nt	i
CC(O)/C=C/c1cccc[n+]1C (stereo unspecified)	i	i	nt	40µM	10µM	i
CCN1CCN(CCCNC(=O)c2ccc3c(c2)N(Cc2ccc(C)cc2)CCS3)CC1	i	?	i	?	?	i
CCN1CCOC(=O)C1CC(=O)Nc1cccc(OC)c1 (stereo unspecified)	i	i	nt	i	?	nt
S=c1[nH]ncn1/N=C/c1ccco1	nt	nt	i	nt	nt	i
NS(=O)(=O)c1ccc(N/N=C/c2ccc(O)cc2O)c([N+](=O)[O-])c1	i	?	i	i[11.4 µM]	nt	i
COc1cc(C=O)ccc1OCc1cccc(Br)c1	i	i	i	i	i	i
CCOC(=O)C1CCN(CCCSc2ccc(Cl)cc2)CC1	i	i	i	i	nt	i
O=C(NNS(=O)(=O)c1ccc(F)cc1)c1ccccc1F	i	i	i	i	i	i
COc1ccccc1/C=C/C=N/n1c(-c2ccco2)n[nH]c1=S	i	?	i	28.2µM	1.26µM	?
Cc1ccc(CN(C(=O)COc2ccc(Br)cc2)C2CCS(=O)(=O)C2)o1 (stereo unspecified)	i	?	i	25µM	i	12µM
Cc1ccc(CN2CCN(/N=C/c3cc(Br)ccc3O)CC2)cc1	i	i	nt	i	i[12.7 µM]	i
CCOc1ccc(NC(=O)c2nnn(-c3ccc(F)c(Cl)c3)c2C)cc1	i	i	nt	i	i	nt
COc1cccc(S(=O)(=O)N(C)C[C@H]2Oc3cc(Br)ccc3S(=O)(=O)N([C@@H](C)CO)C[C@H]2C)c1	nt	nt	i	nt	nt	i
CC1C(=O)N2CCCc3cc(S(=O)(=O)N(C)c4ccccc4)cc1c32 (stereo unspecified)	i	56µM	i	i	nt	i
SMILES	HP1b binding inh	BAZ2B block	PI5P4Ka inh	JMJD2A Tudor inh	G9a block	PLK1 PBD block
S=c1[nH]nc(CNc2ccc(Cl)cc2)n1Cc1ccccc1	i	i	i	i	?	i
Cc1cc(C)cc(NC2=C(c3ccccc3)C(=O)c3ccccc32)c1	?	13µM	nt	13µM	8.9µM	nt
N#Cc1c(N2CCOCC2)nc(-c2ccco2)c2c1CCCC2	i	i	i	i	22µM	i
COc1ccc(C(=O)CSc2ncn[nH]2)cc1OC	i	i	i	40µM	?	i
COc1ccc(-c2ccc(F)cc2)cc1C1C2C=CCC(C)C2C(=O)N1Cc1ccccc1 (stereo unspecified)	i	nt	nt	i	nt	nt
O=C(CN1CCNCC1)NC1CCCCC1	nt	nt	nt	nt	i[12.7 µM]	nt
CCCN(CCC)C(=O)CSc1ncccc1C(=O)O	i	i	i	89.1µM	?	i
O=C(Nc1ccc(S(=O)(=O)Nc2nccs2)cc1)c1cc(-c2ccccc2)nc2ccccc12	?	?	i	31.6µM	7.94µM	?
CC1(C)CC(NC(=O)c2cccc(S(=O)(=O)Nc3cccc(Cl)c3)c2)CC(C)(C)N1	i	i	i	i	i	i
CCN1CCN(c2ccc(NC(=O)c3cc(OC)c(OC)c(OC)c3)cc2)CC1	i	i	i	i	?	i
O=C(Cc1ccccc1)NNc1ccc2ccccc2c1	i	i	i	i	?	i
Cc1ccc(Cn2cc(CCC(=O)NCC(C)c3ccccc3)c3ccccc32)cc1 (stereo unspecified)	i	?	nt	i	i	nt
Nc1ccccc1C(O)(Cc1ccccc1)c1ccccc1 (stereo unspecified)	i	i	i	i	?	i
Cc1cc([N+](=O)[O-])cc2c1NCC1CC=CC21 (stereo unspecified)	i	?	i	i	?	i
COC(=O)CC1C(=O)NC(C)=C1C(=O)OC (stereo unspecified)	nt	i	nt	nt	i	nt
Cc1ccc(C(=O)N/C(=C\c2ccc(-c3ccccc3[N+](=O)[O-])o2)C(=O)NCCCN(C)C)cc1	i	?	i	?	50µM	?
Cc1cccc(CN2CCN(c3ncccn3)CC2)c1	?	?	i	2.8µM	nt	i
c1ccc(-c2nnc(-c3ccccc3)nn2)cc1	i	?	i	?	?	i
COc1cccc(C2C(C(C)=O)=C(O)C(=O)N2Cc2ccco2)c1 (stereo unspecified)	?	?	i	?	i[12.7 µM]	24µM
Cc1ccc(-n2c(-c3ccccc3)c[nH]c2=S)cc1	i	i	i	11.2µM	2.82µM	?
CCCCN(C(=O)Cc1ccc2c(c1)OCCO2)c1c(N)n(CC(C)C)c(=O)[nH]c1=O	i	i	i	i	i	i
COc1ccc(C(=O)/C=C(/C)N(C)C)cc1	i	i	i	40µM	45µM	i
COc1cccc(/C=N/NC(=S)Nc2cccc(S(=O)(=O)N(C)C)c2)c1	?	?	i	?	8.91µM	8.44µM
COc1ccc(CN2CCCC(C(=O)Nc3cccc(-n4cccn4)c3)C2)c(F)c1 (stereo unspecified)	i	i	i	i	i	i
CC(=O)c1ccc(NC(=O)c2nc(-c3ccccc3)n(-c3ccc(Cl)cc3)n2)cc1	i	?	nt	i	i	nt
CCCCN(C(=O)C1CC(=O)N(c2ccc3c(c2)OCCO3)C1)c1c(N)n(CCC)c(=O)[nH]c1=O (stereo unspecified)	i	nt	i	i	nt	i
CCn1nnnc1-c1ccc(OC)c(S(=O)(=O)Nc2ccccc2OC)c1	nt	nt	i	nt	nt	i
Cc1ccc2nc(N(CCCN(C)C)C(=O)c3ccc4c(c3)CCCC4)sc2c1	?	?	i	?	?	i
